Sampled rows, rich in hits. Any-hit rate of the full collection: about 21%.
Shiga toxin inh: inhibitors of Shiga toxin in Vero cells | Vero cells, Shiga toxin protein synthesis inhibition reporter | inhibition, % at 38.7 µM | actives 9.2% (n = 290,000); in the data active = inhibition mostly above about 28%, no sharp cut-off; inactive = mostly below about 43%; note: 0% is about no effect
HCV inhibitor: blocks hepatitis C virus; Potency, µM (highest dose often 41.8 µM), for the others: at the highest dose activity change, negative = inhibition, actives largely listed as inhibitors; Huh7.5.1 HCVcc-Cre infection, luciferase reporter, 44 h; actives 3.4% (n = 340,000); note: potency is the fitted concentration of half-maximal effect; % is set by controls: 0 for no effect and ±100 for the full control effect
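1,000 cells/well; 4 h culture; + compound; + HCVcc-Cre (~0.5 moi); 44 h; luciferase substrate, RT 15 min; read 15 sec.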
Pf growth 48h: inhibits P. falciparum growth in the first generation, 48 h. actives 5.9% (n = 310,000). Potency, µM (highest dose often 28.7 µM), for the others: at the top dose activity change, negative = inhibition, hits mostly inhibitors. P. falciparum luciferase growth in erythrocytes, 48 h. AID 504832; note: potency is the fitted concentration of half-maximal effect; % is set by controls: 0 for no effect and ±100 for the full control effect
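Firefly luciferase activity from engineered P. falciparum reports growth; inhibitors lower the luminescent signal. Cultures contained 2% hematocrit erythrocytes at 0.1% final parasitemia.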
CHX counter: counter-screen for Shiga toxin inhibitors: cycloheximide protein synthesis inhibition. AID 2314. actives 12% (n = 300,000). max response, %. cell reporter, cycloheximide protein synthesis inhibition counterscreen; in the data active = max response mostly above about 13%, no sharp cut-off; inactive = mostly below about 14%; note: read at 38.3 µM for the half of the compounds with a filed dose; 0% is about no effect
Pf growth 96h: P. falciparum growth inhibition at 96 hours | P. falciparum luciferase reporter growth, 96 h | Potency, µM (highest dose often 28.7 µM), for inactives: top-dose activity change, negative = inhibition, usual class: inhibitors | actives 6.9% (n = 320,000) | AID 504834; note: potency is the fitted concentration of half-maximal effect; % is set by controls: 0 for no effect and ±100 for the full control effect
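96 h incubation, 37 C, 5% CO2, of luciferase-reporter P. falciparum-infected RBCs (2% hematocrit, 0.05% parasitemia final) with test compounds; endpoint luminescence.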
AMA1 RON2 block: inhibitors of Plasmodium falciparum AMA1-RON2 interaction; AlphaScreen AMA1-biotinylated RON2 peptide binding; Potency, µM (top dose mostly 58.2 µM), for inactives: at the top dose activity change, negative = inhibition, actives largely listed as inhibitors; actives 0.2% (n = 360,000);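 note: potency is the fitted concentration of half-maximal effect; 0% = vehicle wells and -100% = peptide control; nearly all actives have a fitted effect of over 45% in size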
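AMA1 (3D7) with his tag at 25 nM final met compounds first, then biotinylated RON2 peptide at 25 nM; detection used donor plus acceptor beads, 10 µg/mL apiece, read by AlphaScreen after 30 min at room temperature.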
* marks the source's active call; other numbers are inactive results; i = inactive; ? = inconclusive; / = no result shown; + = active, no number; [ ] = remark or other dose. Unless noted, calls come from the whole dose curve; as a rule, active = well fitted curve in the direction sought with a large enough effect; inconclusive = small, poorly fitted or top-dose-only effect, or another doubt; inactive = no such curve, though single readings can be large; an effect the other way counts as inactive or inconclusive.

SMILES	Shiga toxin inh	HCV inhibitor	Pf growth 48h	CHX counter	Pf growth 96h	AMA1 RON2 block
CCN(CC)C(=O)Oc1ccc2ccccc2c1Cl	80*	-6%	42%	43*	?	-18%
CCOC(=O)c1ccccc1-n1c(C)cc(C2N=C(N)Nc3nc4ccccc4n32)c1C (configuration not stated)	-4	-8%	/	1	1.7µM*	36%
Cc1ccc(S(=O)(=O)c2c(COC(=O)c3ccccc3Cl)c(-c3ccccc3)nn2C)cc1	-8	?	/	7	6.6µM*	1%
Cc1ccc(C2(C)NC(=O)N(CC(=O)NCCN3C(=O)S/C(=C\c4cccnc4)C3=O)C2=O)cc1 (configuration not stated)	/	?	/	/	/	6%[11.6 µM]
COc1cc(C(=O)Nc2ccc3c(c2)OCCO3)ccc1OC(C)C	+	13µM*	99%	44*	?	3%
CC(=O)C1=C(O)C(=O)N(c2cccc(Br)c2)C1c1ccccc1Cl (configuration not stated)	-2	-1%	0%	-2	?	-5%
Nc1c(C(=O)NCc2ccco2)c2nc3ccccc3nc2n1CCc1ccc(F)cc1	-4	-18%	/	3	?	29%
COc1ccc(-c2c(C)nc3c(-c4ccc(F)cc4)cnn3c2N)cc1	53*	-10%	290%	66*	58%	13%
CC1(C(=O)Nc2ccc3ccccc3c2)CC1(Br)Br (configuration not stated)	65*	0%	8%	29*	28%	0%
CCCC(NCC(O)COc1ccc(-c2ccccc2)cc1)c1ccccc1 (configuration not stated)	-7	11µM*	?	4	?	-12%
COc1ccccc1NC(=O)CSc1nc2n[nH]c(C)c2c(=N)n1-c1ccccc1Cl	12	11µM*	5.9µM*	1	6%	2%
COc1cc(/C=C(\C#N)C(=O)NCc2ccccc2)ccc1OCc1ccc(C(=O)O)cc1	19	-4%	13µM*	1	?	-8%
O=C(NC1CCCC1)C1C2C=CC3(CN(Cc4cccs4)C(=O)C13)O2 (configuration not stated)	-14	16%	11%	-4	2%	-9%
O=C1/C(=C/c2cccc([N+](=O)[O-])c2)CSc2ccc(Cl)cc21	-5	?	-1%	-3	9%	-9%
Nc1c2c(nc3sc4c(c13)CCCC4)CCCCC2	130*	?	83%	71*	0.83µM*	-5%
N#Cc1ccc(C(=O)Nc2nc(SCc3ccc(Cl)cc3)n[nH]2)cc1	-4	-17%	11%	3	-10%	91%
Cc1ccc(CNC(=O)c2cc3ccccc3oc2=O)cc1	/	6%	/	/	/	0%
COc1ccccc1NS(=O)(=O)c1cccc(-n2c(O)c(C=Nc3ccccc3C(=O)O)c3ccccc3c2=O)c1	32	-26%	-5%	0	-19%	-11%
CCn1cc(C(=O)Nc2ccc3c(c2)OCCO3)c2cc(OC)c(OC)cc2c1=O	29	?	/	12*	?	-3%
O=C(NCCC(=O)N1CCC2(CC1)NCCc1[nH]cnc12)c1cccc(Br)c1	-1	13%	-11%	0	-16%	-1%
CCN(CC)C(=O)c1cccc(-c2csc(C(C)(O)c3ccncc3)n2)c1 (configuration not stated)	/	/	/	/	/	-2%
COc1ccc(CCNC(=O)c2c(C)nn(-c3ccccc3)c2Cl)cc1OC	-6	-13%	-10%	0	-20%	-23%
O=c1cc2c(nn1Cc1cccc([N+](=O)[O-])c1)-c1ccccc1CC2	-27	13µM*	-14%	-4	?	-15%
CC(=O)c1cc2c(C)c(C(=O)c3ccccc3)oc2cc1O	79*	-13%	222%	45*	339%	16%[11.6 µM]
Cc1ccc(S(=O)(=O)NC(=O)NN2CC3CCCC3C2)cc1 (configuration not stated)	21	-13%	34%	-2	23%	0%
SMILES	Shiga toxin inh	HCV inhibitor	Pf growth 48h	CHX counter	Pf growth 96h	AMA1 RON2 block
COc1cccc(CN2CCN(Cc3ccc(O)cc3)CC2CCO)c1 (configuration not stated)	-7	-8%	9%	-2	-7%	5%
CC(C)Nc1nc(NC(C)C)nc(SCC(N)=O)n1	-16	-1%	3%	-2	?	-13%
Cc1ccc(CNC(=O)CCS(=O)(=O)c2cc(Br)cc3c2N(C(=O)C2CC2)CC3)o1	-22	-8%	2.6µM*	6	12µM*	-2%
COC(=O)[C@@]12C[C@@H](CC(=O)N3CCOCC3)C(=O)N(Cc3ccc4c(c3)OCO4)C1=CCC(C)(C)C2	/	/	/	/	/	-27%
O=C(O)CSc1cc(C(=O)c2cc(F)ccc2O)cn2c(=O)c3c(-c4ccccc4)csc3nc12	4	-20%	8.3µM*	-3	?	9%
C/C(=N\NC(=O)c1cccnc1)c1cc2ccccc2o1	21	5%	7%	10	?	21%
COC(=O)c1ccc(NC(=O)c2ccc(NS(=O)(=O)c3cccc4cccnc34)cc2)cc1	2	-23%	3%	-5	23%	47%
COc1cc(/C=C(\C#N)C(=O)Nc2cccc(C(=O)O)c2)ccc1OCc1ccc(C)cc1	74*	5%	17%	26*	7%	-3%
Cc1cc(-c2ccc(F)cc2)n2ncc(-c3ccccc3)c2n1	/	/	/	/	/	13%
COc1cccc(NC(=O)c2ccc3c(c2)N(C)CCS3)c1	29*	10µM*	9%	33*	7.4µM*	-2%
CCN1C/C(=C\c2cccc([N+](=O)[O-])c2)C(=O)/C(=C/c2cccc([N+](=O)[O-])c2)C1	-3	2.5µM*	2.9µM*	-2	42%	-12%
O=C(Nc1cccc2nsnc12)c1ccc2c(c1)OCO2	52*	-9%	94%	17	51%	13%
CCN(CC)C(=O)c1sc(NC(=O)C(Sc2ccccc2)c2ccccc2)c(C(=O)OC(C)C)c1C (configuration not stated)	-11	10µM*	/	17	0.41µM*	-1%
Cc1ccc2c(c1)CCCN2C(=O)CCc1nc2ccccc2c(=O)[nH]1	/	?	?	/	?	0%
Clc1ccc(OCc2noc(-c3ccsc3)n2)c(Cl)c1	130*	-8%	92%	50*	i	5%
CSc1ncccc1C(=O)OCc1ccccc1F	67*	-15%	?	22*	2%	20%
CCOc1cccc(C(=O)Nc2ccccc2N2CCN(C(=O)C(C)C)CC2)c1	30	-29%	9.3µM*	5	13µM*	-4%
CC(=O)c1sc(Nc2ccc3c(c2)OCO3)nc1C	/	/	/	/	/	0%
COC(=O)c1ccc(COc2cc(C)cc3oc(=O)c4c(c23)CCCC4)o1	-1	-26%	?	9	50%	-3%
Cc1nn2c(N)c(-c3ccccc3)cnc2c1-c1ccccc1	31	14%	43%	17*	58%	14%
COc1c(/C=N/NC(=O)c2ccccc2O)c(CCN(C)C(C)=O)cc2c1OCO2	57*	17%	32%	16*	1%	5%[11.6 µM]
CC(=O)CC(=O)NC1C2CC3CC(C2)CC1C3 (configuration not stated)	11	4%	?	1	-29%	25%

Assay outcomes: PubChem BioAssay, National Center for Advancing Translational Sciences (NCATS)
